Pf Dd2 growth: Plasmodium falciparum Dd2 growth inhibition; P. falciparum Dd2 growth, SYBR Green, 72 h; Potency, µM (titrated, usually from 28.9 µM), usual class: inhibitors; 120,000 compounds, 4.3% hits; AID 1347417; active = well fitted inhibition curve with a large enough effect; note: nearly all actives have a fitted effect of over 65% in size
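Readout: SYBR Green fluorescence, 485 nm excitation, 535 nm emission, after ~16 h lysis at 37C. Before that, Dd2-infected red cells (2.5% hematocrit) grew 72 h with compound, 29 uM top final concentration.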
Hits are given with their value; 0 = inactive. This excerpt belongs to a sample that is enriched for hits.

SMILES	Pf Dd2 growth
COc1ccc(-n2nc(C(=O)NCCc3ccc(OC)c(OC)c3)c3c4ccccc4n(C)c3c2=O)cc1	3.16µM
CS(=O)(=O)c1ccc(CC(=O)N2CCCC(c3cccc(C(=O)O)c3)C2)cc1 (stereo unspecified)	0
O=C1CCN(C(=O)[C@@H]2CCCN2C(=O)NCCc2ccccc2)CCCCCCN1	0
COc1ccc(CCC(=O)NCc2ccc3c(c2)CCN3C(=O)c2ccc(C)cc2)cc1	0
CN(C)c1ccc(CN2Cc3[nH]cnc3C[C@H]2C(=O)N2CCC(Cc3ccccc3)CC2)cc1	0
CCOC(=O)c1cccc(NC(c2nnc(-c3ccccc3)o2)c2ccccc2F)c1 (stereo unspecified)	0
COc1cc(CNC2CCCCCCC2)ccc1OCC(O)CN1CCSCC1 (stereo unspecified)	8.9µM
O=C(N1CCN(c2ccccn2)CC1)C1(c2ccc(Cl)cc2)CCOCC1	0
CN1C(=O)C2(SCC(=O)N2c2cccc(C(F)(F)F)c2)c2ccccc21 (stereo unspecified)	0
O=C(Nc1sc2c(c1C(=O)Nc1ccc(Cl)cc1)CCCC2)c1cccs1	0
COc1cccc(CSc2nc(-c3ccccc3OC)nc3c2Cc2c(CO)cnc(C)c2O3)c1	5µM
O=C(Nc1ccc(-c2nnc3n2CCCC3)cc1)C1CC1	0
CCc1c(C)nn(CC(=O)N2CC[C@@](O)(CCOC)[C@H](C)C2)c1C	0
CC(C)c1noc(-c2cn(C3CCN(C(=O)C4(c5ccccc5)CC4)C3)nn2)n1 (stereo unspecified)	0
O=C(Cc1ccccc1)N1CCC[C@H]1c1nc(-c2ccccc2)no1	10µM
COCCOC1CCN(C(=O)c2cccn2C)CC1	0
C#CCNC(=O)C1CCc2nnc(CNC(=O)NC(C)C)n21 (stereo unspecified)	0
COc1ccccc1-c1cnc(Nc2cncnc2)c2c1CCO2	0
Cc1cn2nc(C(=O)NC3CCCCC3)cc2c(N2CCCC2)n1	10µM
COCCNC(=O)C1COC2(CCN(C(=O)c3ccc(F)cc3)CC2)N1C(=O)c1cccc(C)c1 (stereo unspecified)	0
COCCCNC(=O)C1c2ccccc2C(=O)N(CC(C)C)C12CCCCC2 (stereo unspecified)	0
COc1ccccc1CC(=O)NCC1CCN(c2cnn(C)c(=O)c2)C1 (stereo unspecified)	0
CCn1cc(S(=O)(=O)c2cccc(C)c2)c(=O)c2cc(F)c(N3CCN(c4ccccc4)CC3)cc21	0
CC(NC(=O)c1cc2sccc2n1Cc1ccc(F)cc1)c1ccccc1 (stereo unspecified)	0
CCC(=O)N1CCCCCCn2c(nnc2-c2ccc(F)cc2)CC1	0
SMILES	Pf Dd2 growth
COC(=O)c1ccc2nc(CO[C@H]3CN(C(C)=O)C[C@H]3F)[nH]c2c1	0
CCOC(=O)c1ccc(N2C(=O)c3n[nH]c(-c4cccs4)c3C2c2cccc(F)c2)cc1 (stereo unspecified)	7.94µM
CCN1C(=O)Cc2cc(C(=O)NCc3ccc(F)cc3)ccc21	0
CC(C)N1CCC(OCCCNC(=O)CN2CCCc3nc(C4CC4)ncc3C2=O)CC1	0
OCC1CN(c2ccncn2)CC12CCN(CC1CCCCC1)CC2 (stereo unspecified)	0
O=C(c1nnc(COc2ccc(F)c(F)c2)n1-c1ccccc1)N1CCC[C@@H]1c1cccc(F)c1	0
COc1cccc(CCNC(=O)c2c(C)noc2-c2ccc3c(c2)OCO3)c1	0
Cc1cccc(C2CC(=O)Nc3cc4c(cc32)OCO4)c1 (stereo unspecified)	0
COc1ccc(-c2nc3c(C)cccc3cc2CN2CCC(O)CC2)cc1OC	0
Cc1c(C)n(Cc2ccccc2)c2ccc(C(=O)NCc3ccccc3F)cc12	0
CCCNC(=O)N1CCc2cc(OC)c(OC)cc2C1CNC(=O)c1ccccc1C (stereo unspecified)	8.9µM
Fc1cccc(Cc2nc(-c3nnn4c3COC(c3ccc(Cl)cc3)C4)no2)c1 (stereo unspecified)	0
Cc1ccccc1Nc1c(-c2cccs2)nc2cccc(C)n12	0
COc1cc(OC)cc(-c2cc3nc(C)c(CCC(=O)NCc4ccccc4)c(C)n3n2)c1	0
Cc1ccc(CN2CCCCCCNC(=O)CC2)s1	0
COc1ccc(Nc2cc(C(=O)NCCCN3CCN(c4ccccc4F)CC3)c3ccccc3n2)c(OC)c1	10µM
CCC(=O)C1=C(c2ccc(OC)c(OC)c2)N(C(=O)CC)n2c(nnc2-c2ccc(C)cc2)S1	0
CCNC(=O)N1CCCC1c1noc(CCC(=O)NC(C)C)n1 (stereo unspecified)	0
Cc1ccc(-n2ncc(C(=O)N3CCN(c4ncccn4)CC3)c2C2CCN(C(=O)OC(C)(C)C)CC2)cc1	0
O=C(CCCc1cccs1)N1CCC2(CC1)[C@H](O)C[C@@H]2OCCO	0
CC(C)c1nc2c(c(-c3ccc(O)cc3)n1)CN(CC1CCCCC1)CC2	3.55µM
CCOc1cccc(C2Nc3ccccc3-c3cc(C)nn32)c1O (stereo unspecified)	1µM
Cc1ccc(CCC(=O)N2CC[C@@](O)(C3CCOCC3)[C@H](C)C2)cc1	0
O=C(Cn1nc2c(cc1=O)CCCCC2)NC1CCCc2c1[nH]c1ccccc21 (stereo unspecified)	0
CCC(=O)N1CCC(Cc2noc(-c3ccncc3)n2)C1 (stereo unspecified)	0
SMILES	Pf Dd2 growth
CN1C(=O)CC[C@]2(C(=O)NCc3ccccc3Cl)CCCC[C@@H]12	0
CC(C)(C)C(=O)N1CCC(c2nn(-c3ccc(Cl)cc3)c(=O)[nH]2)CC1	8.9µM
Cc1ccc(S(=O)(=O)c2cn(CC(=O)Nc3ccc(Cl)cc3)c3ccc(F)cc3c2=O)cc1C	0
O=C(NC1CCC(O)CC1)c1ccc(-c2ncc3cnc(-c4cccc(F)c4)cn23)cc1 (stereo unspecified)	0
Cc1ccc(NC(=O)CN2C(=O)NC3(CCCCC3)C2=O)c(Cl)c1	0
O=C(c1ccc2c(c1)OCO2)N1CCC2(CC1)N=C(c1ccc(Cl)cc1)NO2	7.9µM
Cc1c(Cl)cccc1NC(=O)c1ccc(C(=O)Nc2cccc(Cl)c2C)cc1	0
Cc1ccc(CNC(=O)C2CCCCC(=O)N2)o1 (stereo unspecified)	0
O=C(Nc1ccc(Br)cc1)c1ccc(F)c(S(=O)(=O)NC2CCCCCC2)c1	1.3µM
COc1ccc(-n2nc3ccc(NC(=O)COc4ccc(C)c(C)c4)cc3n2)cc1	0
CC(c1cccs1)N(C)S(C)(=O)=O (stereo unspecified)	0
Cc1cc(C)cc(C(=O)N2CCC(Oc3ncccc3C(=O)N(C)C)C2)c1 (stereo unspecified)	0
CN(Cc1ccc2nonc2c1)C(C(=O)O)c1ccc(-c2ccn[nH]2)cc1 (stereo unspecified)	0
c1csc(CN2CC[C@H](c3nc4ccccc4[nH]3)C2)c1	0
Cn1cccc1CN1CCC2(C1)NC(=O)c1ccccc1CO2 (stereo unspecified)	0
COc1ccc(-n2nc3c(N4CCCC(C(=O)NCCc5ccccc5C)C4)nnc(C)c3c2C)cc1 (stereo unspecified)	8.9µM
Cc1nn(C)c(C)c1S(=O)(=O)N1C[C@@H](NS(C)(=O)=O)[C@H](C(C)C)C1	0
COc1cccc(CNCCSc2nnnn2C)c1OCc1ccc(Cl)cc1Cl	0
COCCCNC(=O)CCCN1C(=O)COc2ccc(C(=O)COc3cccc(C)c3C)cc21	0
CCC1Oc2ccc(NC(=O)COc3ccccc3)cc2CN(Cc2cccc(OC)c2)C1=O (stereo unspecified)	0
CCCOc1ccccc1C1C(C(=O)Nc2ccccc2)=C(C)Nc2nnnn21 (stereo unspecified)	0
COCCNC(=O)[C@H]1C[C@H](Oc2cccnc2)CN1C(=O)Nc1ccc2c(c1)OCCO2	0

High-throughput results deposited in PubChem BioAssay by National Center for Advancing Translational Sciences (NCATS).
